Source: PubChem (several laboratories)
MEX-5 binding = C. elegans MEX-5 TCR-2 RNA binding activity; MEX-5/FITC-TCR2 RNA binding, fluorescence polarization; hits give low values; AID 1832; activity score (negative = inhibition of binding), % at 10 µM; Q9XUB2; 300,000 tested, 0.38% active;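 active means inhibition past about -25% in most replicates, and total fluorescence under double the plate's negative control median, limit read from the data; inconclusive means replicates evenly split on the limit, or fluorescence at least double controls; inactive means too little inhibition in most replicates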;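 further: 0% = DMSO and -100% = 5 µM competing unlabeled TCR2 RNA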
Target sequence (Q9XUB2 whole entry, looked up): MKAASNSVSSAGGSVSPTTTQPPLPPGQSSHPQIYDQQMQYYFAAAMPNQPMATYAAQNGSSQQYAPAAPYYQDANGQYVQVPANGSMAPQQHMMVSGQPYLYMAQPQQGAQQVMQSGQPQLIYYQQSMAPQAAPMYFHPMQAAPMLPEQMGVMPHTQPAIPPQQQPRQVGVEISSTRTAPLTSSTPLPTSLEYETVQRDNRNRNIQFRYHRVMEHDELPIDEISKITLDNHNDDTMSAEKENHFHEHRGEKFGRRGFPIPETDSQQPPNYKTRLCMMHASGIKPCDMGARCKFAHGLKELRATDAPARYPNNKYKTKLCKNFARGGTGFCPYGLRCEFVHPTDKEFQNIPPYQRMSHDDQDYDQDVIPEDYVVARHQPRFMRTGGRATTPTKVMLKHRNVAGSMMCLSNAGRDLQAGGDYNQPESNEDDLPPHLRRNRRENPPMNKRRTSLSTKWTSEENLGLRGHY
EBV gp42 inh = EBV gp42 inhibition. Q1HVG2. Fluorescence polarization binding assay, mP read-out. inhibition, % (tested at 21.74 µM). 220,000 tested, 0.42% active. AID 1085; in the data active means inhibition above about 50%
Target sequence (Q1HVG2 whole entry, looked up): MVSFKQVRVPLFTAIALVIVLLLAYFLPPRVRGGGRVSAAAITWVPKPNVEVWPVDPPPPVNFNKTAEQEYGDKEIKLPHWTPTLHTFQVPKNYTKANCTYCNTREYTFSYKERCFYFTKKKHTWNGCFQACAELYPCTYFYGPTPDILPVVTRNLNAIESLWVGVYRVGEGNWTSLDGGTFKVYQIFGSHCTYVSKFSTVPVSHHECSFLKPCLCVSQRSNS
GLD-1 TGE inh = GLD-1-TGE RNA interaction inhibition (C. elegans). inhibition, % at 5.96 µM. AID 2280. 320,000 tested, 0.44% active. purified GLD-1 + fluorescein TGE RNA, fluorescence polarization;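 active means percent inhibition above a per-plate cutoff, the plate mean of test compounds plus 3 SD, cut at about 30% in these data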;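 further: 0% = DMSO wells with GLD-1 and probe and 100% = wells lacking GLD-1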
MCL1-BIM inh = disrupts human MCL1 binding to BIM-BH3 peptide | Q07820 | GST-MCL1 / FITC-Bim-BH3 fluorescence polarization | 320,000 tested, 0.68% active | inhibition, % at 10.9 µM;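 active means inhibition above the mean inhibition of all tested compounds plus 3 SD, set per campaign, cut at about 40% in these data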;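 further: 0% = DMSO wells and 100% = unlabeled Bim-BH3 peptide control; higher means more loss of mP so more displacement of Bim peptide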
BCLXL inh = blocks human Bcl-xL binding to Bim BH3 peptide; GST-Bcl-xL / FITC-Bim BH3 peptide fluorescence polarization; 320,000 tested, 0.7% active; inhibition, % at 10.9 µM; AID 2129;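 active means inhibition above the mean of all tested compounds plus 3 SD, cutoff set per campaign, cut at about 30% in these data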;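 further: 0% = DMSO wells and 100% = unlabeled Bim-BH3 peptide competitor; inhibitors lower millipolarization by displacing the labeled peptide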
E coli Lon inh = inhibitors of E. coli Lon protease. purified E. coli Lon protease, fluorescence polarization. AID 602123. inhibition, % at 7.94 µM. 360,000 tested, 0.42% active. P0A9M0; in the data active means inhibition above about 13%, passing the limit was not always enough;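 further: 0% = enzyme with probe and DMSO and 100% = no enzyme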
BCLXL inh confirm = counter-screen for MCL1 inhibitors: confirmation of human Bcl-xL inhibitors. shares compounds with MCL1-BIM inh. GST-Bcl-xL / FITC-Bim BH3 peptide FP binding. inhibition, % at 10.9 µM. 1,700 tested, 54% active. AID 2166;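 active means inhibition above a cutoff equal to the mean inhibition of all tested compounds plus 3 SD, cut at about 30% in these data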;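 further: 0% = DMSO wells and 100% = unlabeled Bim BH3 control peptide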
MCL1 inh confirm = confirmation of human MCL1 and BIM-BH3 interaction inhibitors. 1,700 tested, 61% active. GST-MCL1 / FITC-Bim-BH3 fluorescence polarization. AID 2168. inhibition, % at 10.9 µM. shares compounds with MCL1-BIM inh;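 active means inhibition above the average of all tested compounds plus 3 SD, cut at about 40% in these data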;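 further: 0% = DMSO wells and 100% = unlabeled Bim-BH3 control peptide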
An asterisk follows results filed as active; ? = inconclusive; . = no result given; + = active, no number. The list is not random: actives were taken first. Their share in the collection is about 1.5%.

SMILES	MEX-5 binding	EBV gp42 inh	GLD-1 TGE inh	MCL1-BIM inh	BCLXL inh	E coli Lon inh	BCLXL inh confirm	MCL1 inh confirm
O=C(O)c1cc(-c2ccco2)nn1-c1cccc(Cl)c1	-7.7	17.3	-10.5	82.1*	31.1*	-25.9	17.8	37.9
CC(Sc1nc2sc3c(c2c(=O)n1-c1ccccc1)CCCC3)C(=O)O (stereo not drawn)	0.7	-29.6	-1.8	5.7	4.9	-3.1	.	.
COc1ccccc1NC(=O)CCSc1nnc(-c2ccncc2)o1	0.8	-5.1	1.8	-0.6	-1.8	0.3	.	.
COC(=O)/C(C#N)=C/c1ccc(-c2ccc(S(N)(=O)=O)cc2)o1	-10.7	-6.6	0.0	-5.9	1.1	-5.9	.	.
CCOC(=O)CCC(=O)Nc1ccc([N+](=O)[O-])cc1C	0.5	-32.4	-2.5	5.2	4.0	2.2	.	.
Cc1nc2ccccn2c1C(=O)N/N=C/c1ccc([N+](=O)[O-])o1	-0.5	-1.4	6.5	41.1*	23.3	5.6	24.4	53.7*
Cc1ccc(COC(=O)CCCN=C2NS(=O)(=O)c3ccccc32)cc1	0.5	.	6.1	1.2	2.7	4.1	.	.
CC(C)N(C(=O)Nc1ccc2nsnc2c1)C(C)C	1.3	3.9	28.1	66.3*	52.0*	.	28.4	24.3
CCCSc1nnc(N2C(=O)C(O)=C(C(=O)c3ccco3)C2c2ccccc2F)s1 (stereo not drawn)	?	.	20.2	25.1	22.6	-10.8	.	.
CS(=O)(=O)N(CC(=O)O)Cc1cccc(CN(CC(=O)O)S(C)(=O)=O)c1	4.0	.	-2.7	5.2	7.2	7.0	.	.
CC(NC(=O)Cc1ccc(S(=O)(=O)N2CCOCC2)s1)c1ccc(Cl)cc1Cl (stereo not drawn)	-0.9	.	4.0	7.8	0.0	-0.2	.	.
Cc1cccc(C)c1NC(=O)CSc1nnc(-c2ccco2)c(-c2ccco2)n1	-3.5	46.1	11.8	95.8*	57.7*	86.5*	-18.7	-4.1
CCOC(=O)N1CCN(c2ncc(C(F)(F)F)cc2Cl)CC1	-1.0	0.7	9.9	3.7	-2.5	3.3	.	.
Cn1c(SCC(=O)Nc2ccc(F)cc2)nnc1C1CC1	1.0	.	-2.8	176.3*	1.9	2.5	-20.4	-35.7
Cc1ccc(C)c(C(C)NC(=O)CC#N)c1 (stereo not drawn)	0.6	-9.0	2.4	41.8*	2.5	-2.8	-0.3	-0.6
CCCOc1ccc(N)cc1N	-8.2	41.6	-5.1	124.4*	117.3*	-15.6	39.9*	44.5*
COc1ccccc1-n1c(C)c2c(OC)cccc(=O)c2c1C	0.8	6.1	29.8	40.4*	39.4*	-3.2	21.4	23.7
CC1CN(C(=O)C2CCCC2)C(C)CN1C(=O)C1CCCC1 (stereo not drawn)	-1.0	-17.4	2.0	11.7	0.8	2.8	.	.
CNC(=S)n1cnc(N)n1	0.2	1.6	5.7	6.4	4.7	-8.8	.	.
c1ccc(Nc2nc3ccccc3n3nnnc23)cc1	1.2	42.3	5.5	60.9*	36.3*	-29.8	33.8*	32.9
CCN(CC(=O)Nc1ccc2c(c1)OCCO2)C(=O)c1ccccc1Br	.	.	3.1	.	.	-10.3	.	.
CCn1nc(-c2ccccc2)c2nc3ccccc3nc21	?	92.6*	15.3	100.7*	88.3*	-17.5	137.4*	139.6*
CC(C)N=c1cc2n(-c3ccc(Cl)cc3)c3ccccc3nc-2cc1Nc1ccc(Cl)cc1	0.1	.	28.7	117.8*	78.0*	3.2	+	+
CC(=O)c1ccc(NC(=O)COC(=O)CCc2ccc(S(=O)(=O)N3CCOCC3)cc2)cc1	-0.8	-8.7	-5.9	1.7	-0.6	-8.8	.	.
CC(NC(=O)c1ccc(F)cc1Cl)C1CC2CCC1C2 (stereo not drawn)	3.6	.	-0.2	10.2	3.2	-2.7	.	.
SMILES	MEX-5 binding	EBV gp42 inh	GLD-1 TGE inh	MCL1-BIM inh	BCLXL inh	E coli Lon inh	BCLXL inh confirm	MCL1 inh confirm
CN(CC(=O)Nc1ccccc1C(F)(F)F)C(=O)CSc1nc(N)cc(N)n1	.	.	2.6	6.2	6.3	8.5	.	.
CC(NC(=O)Nc1ccc(O)cc1)(C(F)(F)F)C(F)(F)F	-3.9	-5.8	21.5	17.1	23.4	5.4	.	.
O=C(OCc1ccc(F)cc1)c1ccc2c(c1)-c1ccccc1C2=O	1.6	-1.2	4.6	7.0	7.0	-1.6	.	.
O=C(NNC(=O)C1CC1)c1ccccc1[N+](=O)[O-]	.	.	.	.	.	-1.9	.	.
CC(=O)N1c2ccccc2C(=O)C1N1CCCCC1 (stereo not drawn)	-4.4	6.1	58.0*	68.9*	64.5*	4.2	51.8*	63.5*
Cc1noc(/C=C/N(C)C)c1S(=O)(=O)N1CCCC(C(=O)Nc2ccc(F)cc2F)C1 (stereo not drawn)	5.0	.	-13.4	-18.3	-8.6	-73.2	.	.
COc1ccc(C(=O)Nc2nccs2)cc1	-1.4	.	0.0	3.0	0.6	-5.3	.	.
O=C(NCC1CCN(c2ccc(S(=O)(=O)N3CCOCC3)cc2)CC1)c1cccc(Cl)c1	2.7	-23.0	1.4	7.2	1.9	-8.3	.	.
O=[N+]([O-])c1cc(CN2CCCC2)c2cccnc2c1O	.	88.2*	-0.6	87.8*	16.0	3.0	14.0	94.1*
O=C(N/N=C/c1ccoc1)c1cc(O)cc(O)c1	-5.4	.	0.4	43.3*	21.2	-7.8	24.8	56.2*
CC1(OC(=O)c2cccs2)C(=O)C=C2C=C3CCCN3C=C2C1=O (stereo not drawn)	-27.5*	26.7	10.9	62.8*	23.8	2.3	43.8*	63.2*
Nc1ncc(N=Nc2cc(C(=O)O)ccc2Cl)s1	.	-7.3	3.9	44.9*	16.7	-7.6	36.1*	82.1*
Cc1cc(C2(O)C(=O)Nc3ccccc32)ccc1F (stereo not drawn)	-3.2	.	5.3	79.4*	3.8	-1.1	14.4	23.6
COC(C[C@H](O)CC(=O)[C@H](C)OCc1ccccc1)OC	-3.2	-7.5	.	.	.	0.8	.	.
CCCCN(C(=O)C1=COCCO1)c1c(N)n(Cc2ccccc2)c(=O)[nH]c1=O	-20.5	.	1.9	-0.5	-0.2	-1.4	.	.
N#Cc1c(SCc2ccc(Cl)cc2)sc(C(=O)c2ccccc2)c1N	.	-21.7	3.1	-11.0	-2.4	0.8	.	.
CNC(=O)c1sc(-c2cccs2)nc1C	.	-5.0	6.8	8.8	8.2	-8.3	.	.
CC1C2C(c3ccccc3)N(C)C(=O)N(C)C2N(C)C(=O)N1C (stereo not drawn)	-11.5	39.4	29.3	55.4*	55.2*	16.3	38.0*	44.9*
COc1ccc(S(=O)(=O)N(C(=O)c2ccco2)c2cc3sc(=O)oc3c3ccccc23)cc1	3.0	-0.8	4.9	44.5*	16.9	8.8	1.1	-3.5
COc1cccc(NC(=O)CSc2nnc(-c3ccco3)c(-c3ccco3)n2)c1	-1.5	.	11.4	49.2*	27.0	14.7	35.4*	64.1*
